In assay [1] the test system is XIP peptide (Xip251-270) binding. The assay is described as follows: XIP fragment 251-270 binding compounds – biochemical, small-molecule microarray, fluorescence 635/667 nm, 0.1 µg/mL protein, primary screen (AID 1182). To be noted: fluorescent protein binding, 635 nm, higher = more signal, called active from +8 up or from −8 down.
The subject of assay [2] is XIP peptide (Xip251-270). The assay is described as follows: compounds binding XIP fragment 251-270 – biochemical, small-molecule microarray, fluorescence 635/667 nm, 0.5 µg/mL protein, primary screen (AID 1183). Conditions: fluorescence 635 nm, higher = more signal.
Assay [3] in a line: blood-stage malaria parasite viability loss – strain 3D7, DAPI fluorescence, 100 nL, primary screen (AID 1184).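 Also: parasites grown inside human red blood cells in medium with human serum.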 Conditions: P. falciparum 3D7 growth, 3 d, higher = more signal.
For assay [4], the target named is Homeobox protein Hox-A13 (Mus musculus) (UniProt Q62424). Nature of the assay: disruptors of Hoxa13 oligonucleotide interaction – biochemical, fluorescence polarization, labeled oligonucleotide, primary screen (AID 1185). To be noted: Hoxa13:DNA binding, 15 min, higher = more signal, called active from +8 up or from −8 down. A general note: Polarisation of emitted light reports the rotation of a fluorescent probe.
Sequence of Homeobox protein Hox-A13 (Mus musculus) (Q62424 whole entry, looked up): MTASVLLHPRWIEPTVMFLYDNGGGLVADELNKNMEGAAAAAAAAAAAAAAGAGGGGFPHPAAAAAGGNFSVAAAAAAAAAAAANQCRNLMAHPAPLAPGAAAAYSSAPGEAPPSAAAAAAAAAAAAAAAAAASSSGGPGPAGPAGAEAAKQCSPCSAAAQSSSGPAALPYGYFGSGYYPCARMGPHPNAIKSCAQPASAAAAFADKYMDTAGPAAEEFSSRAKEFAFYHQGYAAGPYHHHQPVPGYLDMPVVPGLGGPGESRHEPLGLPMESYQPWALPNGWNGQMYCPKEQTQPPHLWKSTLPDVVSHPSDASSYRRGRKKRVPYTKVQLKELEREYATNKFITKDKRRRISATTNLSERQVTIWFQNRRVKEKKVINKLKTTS

Assay [5] in a line: blockers of DNA damage checkpoint Chk1 activation – imaging, HeLa, hydroxyurea, phospho-Chk1 antibody, percent positive cells, primary screen (AID 1186). To be noted: hydroxyurea-induced phospho-Chk1 immunofluorescence imaging, higher = more signal.
Assay [6] can be described thus: blockers of DNA damage checkpoint Chk1 activation – imaging, HeLa, hydroxyurea, phospho-Chk1 nuclear intensity, primary screen (AID 1187). To be noted: hydroxyurea-induced phospho-Chk1 immunofluorescence imaging, higher = more signal.

Structures are written as SMILES. The source made the active and inactive calls. Unless noted, no rule for the calls is given here.

With `O=c1c2ccc(Br)cc2nc(-c2ccccc2)n1Cc1cccc(O)c1`, the composite z-score was 0.0521 (inactive) in assay [1] and 0.748 in assay [2]. For the same compound, the z-score was -0.772 in assay [3], -3.01 (inactive) in assay [4], -0.005 (inactive) in assay [5] and -0.24 (inactive) in assay [6].
On to `COCCOC(=O)N1C(=O)[C@@]2(c3cc(C#Cc4ccc(OC)cc4)ccc31)[C@H](C(=O)N1CCc3cc(OC)c(OC)cc3C1)[C@H]1C(=O)O[C@H](c3ccccc3)[C@H](c3ccccc3)N1[C@@H]2c1ccc(OCCO)cc1`, for which the results for the composite z-score in assay [1] and in assay [2] were -0.266 (inactive) and 0.688, respectively. For the same compound, the z-score in assay [3] was -2.22; in assay [4], 2.6 (inactive); in assay [5], 0.0413 (inactive); in assay [6] it was 0.277 (inactive).
Regarding `COCCOC(=O)N1C(=O)[C@@]2(c3cc(C#Cc4ccc(OC)cc4)ccc31)[C@H](C(=O)N1CCc3cc(OC)c(OC)cc3C1)[C@H]1C(=O)O[C@H](c3ccccc3)[C@H](c3ccccc3)N1[C@@H]2c1ccc(O)cc1`, the composite z-score in assay [1] was 1.64 (inactive); in assay [2] it was 0.759. Besides, the z-score in assay [3] was -1.65; in assay [4], -0.63 (inactive); in assay [5], -0.241 (inactive); in assay [6], -0.261 (inactive).
`COc1cc2c(cc1OC)CN(C(=O)[C@@H]1[C@H]3C(=O)O[C@H](c4ccccc4)[C@H](c4ccccc4)N3[C@H](c3ccc(O)cc3)[C@@]13C(=O)Nc1ccc(C#CCNC(N)=O)cc13)CC2`: the composite z-score in assay [1] is 0.503 (inactive); in assay [2], -0.0161. The z-score was -0.656 in assay [3], -1.67 (inactive) in assay [4], 0.259 (inactive) in assay [5] and 0.278 (inactive) in assay [6].
`COCCCNC(=O)[C@@]1(Cc2ccccc2)COC(c2ccc(OCCCO)cc2)=N1`: the results for the composite z-score in assay [1] and in assay [2] were 0.506 (inactive) and 0.811, respectively. Further, the z-score in assay [3] was -0.723; in assay [4], -4.31 (inactive); in assay [5] it was -0.0447 (inactive); in assay [6], -0.109 (inactive).
As for `CC(C)(C)N1CC=CC23O[C@@H]4C=CCCOC(=O)C4[C@H]2C(=O)N(CCCO)[C@@H]3C1=O` (some centres undefined), the composite z-score in assay [1] is -0.508 (inactive); in assay [2], -1.18. The z-score in assay [3] is -1.75; in assay [4], -5.86 (inactive); in assay [5], -0.0977 (inactive); in assay [6], -0.102 (inactive).
Take `CC(C)C[C@@H]1NC(=O)[C@@]23C(=O)N[C@@H](Cc4ccccc4)C2[C@H](C)[C@@]2(C)O[C@H]2C3/C=C/C/C=C\CNC(=O)[C@@H]2CCCN2C1=O` (some centres undefined): the composite z-score in assay [1] was -0.0982 (inactive); in assay [2], -0.791. Moreover, the z-score is 0.817 in assay [3], -6.29 (inactive) in assay [4], -0.118 (inactive) in assay [5] and 0.275 (inactive) in assay [6].
Turning to `O=C1OCC=C[C@H]2OC34C=CCN(CCN5CCOCC5)C(=O)[C@H]3N(CCCCCO)C(=O)[C@@H]4[C@@H]12` (some centres undefined), the results for the composite z-score in assay [1] and in assay [2] were 0.102 (inactive) and 0.609, respectively. The z-score in assay [3] is -0.285; in assay [4], -6.05 (inactive); in assay [5], 0.513 (inactive); in assay [6], -0.209 (inactive).
As for `CCC[C@@H]1C[C@@]1(CCC)[C@@H](NC(=O)c1ccco1)c1ccc(Cl)cc1`, the composite z-score in assay [1] was 0.0025 (inactive); in assay [2], -0.835. The z-score in assay [3] is -1.21; in assay [4], -0.61 (inactive); in assay [5] it was 0.348 (inactive); in assay [6] it was 0.241 (inactive).
Regarding `COC(=O)[C@]1(Cc2ccccc2CN=[N+]=[N-])N=C(c2ccc(OCCCO)cc2)O[C@@H]1c1ccccc1CN=[N+]=[N-]`, the composite z-score in assay [1] is 0.319 (inactive); in assay [2], 0.728. Besides, the z-score in assay [3] is -2.27; in assay [4] it was 0.13 (inactive); in assay [5], -0.716 (inactive); in assay [6] it was -0.601 (inactive).
Regarding `[N-]=[N+]=Nc1ccccc1[C@H]1OC(c2ccc(OCCCO)cc2)=N[C@@]1(Cc1ccccc1)C(=O)NCc1ccccc1`, the composite z-score was 1.39 (inactive) in assay [1] and 0.596 in assay [2]. In addition, the z-score in assay [3] is -2.24; in assay [4] it was -2.71 (inactive); in assay [5] it was -0.684 (inactive); in assay [6], -0.5 (inactive).
With `CCCCC(=C=CC[C@H](O)c1cccc(OCCO)c1)C[C@H](O)COCc1ccccc1`, the results for the composite z-score in assay [1] and in assay [2] were 1.4 (inactive) and 0.752, respectively. The z-score in assay [3] is -1.88; in assay [4] it was -4.78 (inactive); in assay [5] it was -0.0835 (inactive); in assay [6] it was 0.0554 (inactive).
On to `COCCOC(=O)N1C(=O)[C@@]2(c3cc(C#CCC(C(=O)OC)C(=O)OC)ccc31)[C@H](C(=O)N1CCCCCCC1)[C@H]1C(=O)O[C@H](c3ccccc3)[C@H](c3ccccc3)N1[C@@H]2c1ccc(O)cc1`, for which the values for the composite z-score in assay [1] and in assay [2] were 0.825 (inactive) and 0.729, respectively. The z-score in assay [3] was -2.22; in assay [4], -0.454 (inactive); in assay [5] it was -0.15 (inactive); in assay [6], -0.367 (inactive).
As for `C=CC[C@]1(C(=O)N2CCOCC2)N=C(c2ccc(OCCCO)cc2)O[C@H]1c1ccccc1CN=[N+]=[N-]`, the results for the composite z-score in assay [1] and in assay [2] were 0.349 (inactive) and 0.836, respectively. Moreover, the z-score in assay [3] was -2.33; in assay [4], -4.04 (inactive); in assay [5], -0.552 (inactive); in assay [6], -0.429 (inactive).
